Results on 27 molecules are retold here after PubChem BioAssay AID652128 (Broad Institute, 2013).

The list shows a part of the results. Records with an inconclusive call do not appear. Active and inactive are the calls of the source.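 The calls were made as follows: active = fitted half-maximal concentration for signal loss at or below twice the highest dose tested, in every separate run (actives reach about 64 µM in these data); inconclusive = runs disagree, or flat partial signal loss, or poor fit; inactive = the rest.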

This assay in a line: DNA-binding compounds via dye displacement, dose response, artefact control for RAD52 inhibitor project, biochemical, fluorescence polarization, cherry-pick (AID 652128). The following applies: Salmon sperm DNA/acridine orange FP displacement. Background: Polarisation of emitted light reports the rotation of a fluorescent probe.

For `CCN(CC)CCn1c2ccc(Cl)cc2c2nc(C)sc21`, the molecule was classed as inactive. Take `NCCCNC(=S)NCCCN(Cc1ccc(Cl)cc1)c1ccc(Br)cn1`: the result was inactive.

For `COC1=C(N2CCOCC2)C(=O)c2ccccc2C1=O`, the molecule was called inactive.

In the case of `O=C(/C=C/c1cn(-c2ccccc2)nc1-c1ccc2c(c1)OCCO2)NCCCN1CCOCC1`, the result was inactive. The same measure, in the same setting: under `NC(N)=Nc1nc(-c2ccccc2)c2cc(Cl)ccc2n1` stands “inactive”; under `CN1CCN(C2Cc3ccc(Cl)cc3Sc3ccc(F)cc32)CC1` (configuration not stated), “inactive”. As for `CC(=O)c1cccc(-c2cnc3c(NC=O)cc(-c4ccc(N5CCN(C)CC5)cc4)cn23)c1`, the call was inactive.

Broadly, the AC50 is the midpoint of the concentration-response curve, whichever way the signal moves. Regarding `CCC1CCCCN1CCCNC(=O)c1cc2c(Cl)nc3ccccc3c2s1` (configuration not stated), the AC50 is 49 µM (active). For `CC(=O)Nc1ccc(Nc2c3ccccc3nc3ccccc23)cc1`, the AC50 is 7.66 µM (active). Consider `COc1cccc2sc(N(CCCN(C)C)C(=O)C(c3ccccc3)c3ccccc3)nc12`, for which the molecule was classed as inactive.

As for `COc1cccc(CNc2nc(NCc3cccs3)nc3ccsc23)c1`, the molecule was called inactive.

On to `C=Cn1cc[n+](CC(=O)c2ccc(OC)c(OC)c2)c1`, for which the outcome was inactive.

On to `CCN(CC(=O)Nc1ccc(NC(C)=O)cc1)C(=O)C1CC(=O)N(c2ccc3c(c2)OCCO3)C1` (configuration not stated), for which the result was inactive. Take `CN1CCN(c2nc(Nc3ccc(O)cc3)nc3ccccc23)CC1`: the result was inactive.

Turning to `Cc1ccc2c(c1)C1CN(C)CCC1N2S(=O)(=O)c1ccc(Oc2ccc([N+](=O)[O-])cc2)cc1` (configuration not stated), the result was inactive. Same read-out and setting: under `CCN1CCCC1CNC(=O)c1ccc2c(c1)NC(=O)/C(=C\c1ccccc1F)S2` (configuration not stated) stands “inactive”.

`CCN(CC)CCCNC(=O)c1cc2c(=O)[nH]c3ccc(C)cc3c2s1`: the AC50 is 49.6 µM (active).

As to `Cc1cc2oc3ccc(NCCC4CCCN4C)cc3c(=O)c2cc1C` (configuration not stated), the molecule was classed as inactive. Same read-out and setting: under `CN(C)CCN1CCN(c2cc(-c3cccc(Cl)c3)nc3ccnn23)CC1` stands “inactive”; under `CCN(CC)CCNC(=O)c1ccc(NC(=O)c2cc(-c3ccncc3)nc3ccccc23)cc1`, “inactive”. Still for that read-out and setting: under `CN1CCN(CCCNC(=O)c2ccc(/C=C3\Oc4ccccc4N(Cc4ccc(Cl)cc4)C3=O)cc2)CC1` stands “inactive”. For `Nc1ncc(CN2CCCC(C(=O)Nc3ccc(-c4ccco4)cc3)C2)cn1` (configuration not stated), the call was inactive. On to `COc1ccc(CC(N)c2csc(NC(=O)Nc3ccc(C(C)C)cc3)n2)cc1` (configuration not stated), for which the result was inactive. With `CCN(CC)CCN(C(=O)c1ccc2c(c1)CCCC2)c1nc2c(OC)cccc2s1`, the molecule was classed as inactive.

With `Cc1c(CCOC(=O)CC23CC4CC(CC(C)(C4)C2)C3)sc[n+]1Cc1ccc([N+](=O)[O-])cc1`, the call was inactive. `CCN(CC)CCC(c1ccc2c(c1)OCO2)c1c(OC)cc(OC)c2c(-c3ccccc3)cc(=O)oc12` (configuration not stated): the molecule was called inactive. Turning to `Cc1cc(C)c2nc3nc(C)cc(C)c3c(N)c2c1`, the AC50 is 30 µM (active).
